Source: PubChem BioAssay (National Center for Advancing Translational Sciences (NCATS))
An excerpt weighted towards active compounds, which were near 10% of everything screened.
GPT2 inhibitor: Primary qHTS assay for inhibitors of Glutamate pyruvate transaminase 2 (GPT2); Recombinant GPT2, coupled pyruvate oxidase/HRP Amplex Red fluorescence; Alanine aminotransferase 2 (Homo sapiens), Q8TD30; 100,000 compounds, 0.25% hits; Potency, µM (top dose mostly 57.7 µM), inactives show top-dose activity change, negative = inhibition, hits mostly inhibitors; also: % is scaled to controls: 0 for no effect and ±100 for the full control effect; nearly all actives have a fitted effect of over 60% in size
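Fluorescence of coupled pyruvate oxidase/HRP/Amplex Red system (50uM Amplex, 30 min, dark) reports pyruvate formed by GPT2. Enzyme reaction: 10ng/uL GPT2, 2mM L-alanine, 250uM a-KG, 30 min room temperature, pH 7.5; 50uM AOA control.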
hNpr1 antagonist: Natriuretic polypeptide receptor (hNpr1) antagonism - Primary qHTS; Atrial natriuretic peptide receptor 1 (Homo sapiens), P16066; HEK293 hNpr1 GloSensor cGMP, ANP-stimulated luminescence; Potency, µM (doses to about 46.3 µM), without a hit: top-dose activity change, negative = inhibition, actives largely listed as inhibitors; 76,000 compounds, 1.6% hits; calls by dose curve; also: % is scaled to controls: 0 for no effect and ±100 for the full control effect; nearly all actives have a fitted effect of over 60% in size
Target sequence (P16066 whole entry, looked up): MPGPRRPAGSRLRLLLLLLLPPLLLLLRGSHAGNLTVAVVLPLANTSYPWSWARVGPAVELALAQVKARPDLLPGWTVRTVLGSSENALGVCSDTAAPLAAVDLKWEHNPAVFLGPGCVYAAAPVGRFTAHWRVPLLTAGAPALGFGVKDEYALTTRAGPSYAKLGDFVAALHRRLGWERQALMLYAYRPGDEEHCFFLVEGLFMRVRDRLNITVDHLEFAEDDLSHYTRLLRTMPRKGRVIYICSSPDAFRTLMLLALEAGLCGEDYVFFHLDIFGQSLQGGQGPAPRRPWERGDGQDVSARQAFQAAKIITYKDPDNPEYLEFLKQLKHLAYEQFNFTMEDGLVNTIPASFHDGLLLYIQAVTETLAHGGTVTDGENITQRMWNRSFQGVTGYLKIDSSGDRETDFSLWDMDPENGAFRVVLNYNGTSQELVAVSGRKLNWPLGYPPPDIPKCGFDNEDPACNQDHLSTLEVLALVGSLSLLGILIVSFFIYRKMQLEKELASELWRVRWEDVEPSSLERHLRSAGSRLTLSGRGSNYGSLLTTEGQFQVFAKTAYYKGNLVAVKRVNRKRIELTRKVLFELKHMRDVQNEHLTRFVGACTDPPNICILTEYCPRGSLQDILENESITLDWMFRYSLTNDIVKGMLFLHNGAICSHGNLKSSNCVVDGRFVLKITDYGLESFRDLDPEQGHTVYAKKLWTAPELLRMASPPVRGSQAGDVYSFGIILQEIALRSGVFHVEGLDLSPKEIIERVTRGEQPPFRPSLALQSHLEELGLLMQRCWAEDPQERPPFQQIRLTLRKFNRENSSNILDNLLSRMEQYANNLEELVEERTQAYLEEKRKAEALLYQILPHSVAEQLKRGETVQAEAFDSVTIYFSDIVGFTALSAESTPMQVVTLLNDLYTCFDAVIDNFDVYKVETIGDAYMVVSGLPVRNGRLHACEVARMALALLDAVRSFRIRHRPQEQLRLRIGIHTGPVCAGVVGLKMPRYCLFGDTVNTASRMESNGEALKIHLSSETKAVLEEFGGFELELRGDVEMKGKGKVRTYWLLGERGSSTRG
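Compound pre-incubated 30 min at room temperature on GloSensor-loaded HEK293 cells stably carrying hNpr1 and the pGS-40F cGMP biosensor. Stimulation uses hNppA at 0.1 nM final; luminescence is taken at baseline and 20 min post-agonist.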
HEK cytotox: Cytotoxic Profiling in HEK 293 Cell Line of Diverse Libraries Using Quantitative High-Throughput Screening; HEK 293 viability, ATP luminescence (CellTiter-Glo), 48-72 h; Potency, µM (top dose mostly 115 µM), for the others: at the highest dose activity change, negative = cytotoxicity, actives largely listed as inhibitors; AID 1345083, 2018; 94,000 compounds, 6.6% hits; also: % is scaled to controls: 0 for no effect and ±100 for the full control effect; nearly all actives have a fitted effect of over 60% in size
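250 HEK 293 cells/well; compound by pintool; incubated 48 or 72 hr at 37 degree Celsius; CellTiter-Glo added, 10 min RT, luminescence imaged.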
NIH3T3 tox: Cytotoxic Profiling in NIH 3T3 Cell Line of Diverse Libraries Using Quantitative High-Throughput Screening. 94,000 compounds, 4.3% hits. Potency, µM (highest dose often 96.7 µM), without a hit: top-dose activity change, negative = cytotoxicity, hits mostly inhibitors. NIH 3T3 viability, CellTiter-Glo ATP luminescence, 48-72 h; also: % is scaled to controls: 0 for no effect and ±100 for the full control effect; nearly all actives have a fitted effect of over 55% in size
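Luminescent ATP readout (CellTiter-Glo, 10 min RT) after 48 or 72 hr compound exposure of NIH 3T3 cells seeded at 400 cells/well in 1536-well format; quantitative HTS.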
FLuc inh-1: Firefly luciferase inhibition profiling of diverse chemical library using quantitative high-throughput screening. Luciferin 4-monooxygenase (Photinus pyralis), P08659. purified P. pyralis luciferase, luminescence, biochemical. Potency, µM (titrated, usually from 115 µM), most hits filed as inhibitors. 76,000 compounds, 2.5% hits. AID 1347043, 2019; also: % is scaled to controls: 0 for no effect and ±100 for the full control effect; nearly all actives have a fitted effect of over 65% in size
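Purified P. pyralis luciferase (10nM final) in 50mM Tris acetate pH 7.5, 10mM Mg acetate, 0.01% Tween-20, 0.05% BSA with 10uM D-luciferin and 10uM ATP. Compounds titrated qHTS. Luminescence imaged on CCD.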
FLuc SDR -ATP: Firefly luciferase (FLuc-C-HiBiT) SDR gain of signal screen - without ATP; AID 1963318, 2024; Potency, µM (top dose mostly 32.7 µM), without a hit: at the top dose activation (signal gain), actives largely listed as activators; 1,300 compounds, 7.8% hits; shares compounds with FLuc inh-1; Purified FLuc-C-HiBiT, Nano-Glo HiBiT luminescence, no ATP; also: nearly all actives have a fitted effect of over 55% in size
FLuc SDR ATP: Firefly luciferase (FLuc-C-HiBiT) SDR gain of signal screen - plus ATP. shares compounds with FLuc inh-1. purified FLuc-C-HiBiT + ATP, HiBiT complementation luminescence. Potency, µM (top dose mostly 32.7 µM), without a hit: top-dose activation (gain of signal), most hits filed as activators. 1,300 compounds, 8.7% hits. AID 1963319, 2024;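 also: signal reports ligand binding via conformational change of the enzyme rather than luciferase catalysis; % of control where 0% means no effect; nearly all actives have a fitted effect of over 55% in size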
FLuc inh-2: Firefly luciferase (FLuc-C-HiBiT) enzymatic inhibition screen - Functional assay; 1,300 compounds, 42% hits; Potency, µM (series often up to 32.7 µM), for the others: at the top dose activity change, negative = inhibition, usual class: inhibitors; purified FLuc-C-HiBiT enzyme, luciferin luminescence; shares compounds with FLuc inh-1; AID 1963320, 2024; also: % is scaled to controls: 0 for no effect and ±100 for the full control effect; nearly all actives have a fitted effect of over 70% in size
Numbers without * were called inactive; i = inactive; ? = inconclusive; . = not tested or not shown; [ ] = another dose, or the depositor's remark. Unless noted, calls follow the shape of the dose curve; as a rule, active = well fitted curve in the direction sought with a large enough effect; inconclusive = small, poorly fitted or top-dose-only effect, or another doubt; inactive = no such curve, though single readings can be large; an effect the other way counts as inactive or inconclusive. Potency is read from the fitted curve at half-maximal effect.

SMILES	GPT2 inhibitor	hNpr1 antagonist	HEK cytotox	NIH3T3 tox	FLuc inh-1	FLuc SDR -ATP	FLuc SDR ATP	FLuc inh-2
COc1cccc(-c2ncc3c(n2)OCCN(c2ccccc2)C3=O)c1	-10%[88.5 µM]	8.9µM*	10µM*	8.9µM*	0.4µM*	3.2µM*	?	1.8µM*
COc1ccccc1NC(=O)Nc1cccc(-c2nnc3n2CCCC3)c1	-5%	0%	?	?	?	.	.	.
Cc1c(C(=O)NCc2cccc(Br)c2)oc2ccc3c(c12)C(=O)CC(C)(C)O3	.	.	.	.	.	17%	10%	?
O=C(Nc1ccc(Cl)cc1)Nc1ccc2n(c1=O)C[C@H]1C[C@@H]2CN(C(=O)c2ccc3ccccc3c2)C1	2%	-23%	28µM*	40µM*	14µM*	13%	8%	?
CCCCC(=O)Nc1cc(-c2nc3ccccc3s2)ccc1C	.	.	.	.	.	18%	10%	-6%
C[S+](=O)([O-])c1cccc(-c2nnc3ccc(C(=O)NCCc4ccc(Cl)cc4)cn23)c1	3%	.	-17%	-20%	.	.	.	.
Cc1[nH]cnc1CN1CCNc2cc(Nc3ccccc3)ncc2C1	2%[88.5 µM]	-5%[70.6 µM]	?	?	6.3µM*	27%[49.3 µM]	16%[49.3 µM]	?
Cc1ccccc1-c1[nH]nc2ncc(-c3cccc(O)c3)nc12	0%[88.5 µM]	-19%[70.6 µM]	?	?	i	.	.	.
CCn1cc(S(=O)(=O)N2CCC3(CC2)CN(C2CCC2)CC3COC)cn1 (centres undefined)	i	-15%	?	?	i	.	.	.
O=C(c1cc(-c2ccccc2O)on1)N1CCCCC1	.	.	.	.	.	24%	16%	?
Cc1ncsc1CN1CC[C@@H]2C(=O)NCCCCCCN(Cc3ccncc3)[C@@H]2C1	i	-9%	?	?	i	.	.	.
Cc1nn2c(c1-c1ccccc1OCc1ccccc1)N(Cc1ccccc1)CCC2	0%[88.5 µM]	-21%[70.6 µM]	?	?	i	.	.	.
Cc1ccc(C(=O)Nc2ccc3oc(-c4ccccc4C)nc3c2)cc1	.	.	.	.	.	14%	9%	-1%
Cc1noc2c(N(C)C)cc(-c3cccnc3)nc12	i	1%[70.6 µM]	-5%[230 µM]	?	i	.	.	.
O=C(C1CCN(c2nccc(Nc3ccccc3Cl)n2)CC1)N1CCC(c2ncccn2)CC1	i	.	?	?	.	.	.	.
O=C(NCC1CCCCC1)C1CCN(c2ccnc3ccnn23)CC1	i	.	?	?	.	.	.	.
CC(=O)c1cccc(-c2nc3ccccc3s2)c1	.	.	.	.	.	?	?	9.9µM*
Cc1ccc2nc(-c3ccc(NC(=O)Cc4ccccc4)cc3)sc2c1	.	.	.	.	.	13%	14%	?
COc1ccc(CNC(=O)C[C@@H]2C[C@@H](C(C)C)[C@H](CNC(=O)c3cccnc3)C=C2C)cc1	-9%	-13%	?	?	14µM*	11%	10%	7%
O=C1[C@@H]2C[C@@H](CN2C(=O)c2ccno2)Oc2ccccc2N1Cc1ccc(OC(F)(F)F)cc1	3%	0%	?	?	i	.	.	.
O=C(c1cc(F)ccc1F)N1CC(Oc2ccc(-c3nc(-c4ccccc4)no3)cc2)C1	i	?	?	-11%	?	.	.	.
Cc1cnc(CC2CCCN(C(=O)CCc3c[nH]c4ccccc34)C2)n1C(C)C (centres undefined)	4%	-1%	?	-25%	14µM*	13%	14%	4%
COc1ccc(-c2nc(-c3cccc(C(=O)O)c3)no2)cc1	.	.	.	.	.	1.1µM*	0.0031µM*	0.0025µM*
Cc1ccc(-n2nc(C)c([C@@H]3C=C[C@@H](NC(=O)NCc4ccccc4)C3)c2C)cc1Cl	?	?	-23%[172 µM]	?	7.9µM*	19%[49.3 µM]	?	?
COc1cccc(-c2cc3c(ccn3C(C)C)c(C(=O)NCc3c(C)cc(C)[nH]c3=O)n2)c1	i	-1%	?	?	i	.	.	.
SMILES	GPT2 inhibitor	hNpr1 antagonist	HEK cytotox	NIH3T3 tox	FLuc inh-1	FLuc SDR -ATP	FLuc SDR ATP	FLuc inh-2
COC(=O)C1CCN(c2csc3ccc(C)cc3c2=O)CC1	.	.	.	.	.	31%	?	7.9µM*
CCOc1ccccc1C1NC(=O)N(CC(=O)Nc2ccc(C)c(F)c2)C2=C1C(=O)OC2 (centres undefined)	3%	-20%	?	?	i	.	.	.
Oc1cc(-c2nc3ccccc3s2)cc2c1OCCN(Cc1cn[nH]c1-c1ccc(Cl)cc1)C2	.	.	.	.	.	13%	8%	-1%
Cc1ccc(Cn2cc(-c3ccncc3)cc2C(=O)O)cc1	i	1%	-27%	?	i	14%	11%	-8%
COCC(=O)NC[C@H]1OC[C@@H](NCc2ccc(F)cc2)[C@@H]1O	i	6%[70.6 µM]	4%[172 µM]	i	i	.	.	.
Cc1cc(C)cc(-c2ccc(CN3CCCC3C(=O)Nc3ccccc3F)cc2)c1 (centres undefined)	0%	.	?	-37%	.	.	.	.
O=C(Cc1c[nH]c2ncc(-c3cccnc3)cc12)N1CCN(c2ccccn2)CC1	i	-8%[70.6 µM]	?	?	i	.	.	.
Cc1c(C(=O)Nc2cccc(-c3nc4ccccc4s3)c2)oc2ccccc12	.	.	.	.	.	9%	10%	-26%
